# Bioassay records deposited in PubChem BioAssay by National Center for Advancing Translational Sciences (NCATS).
# A selection: hits, their analogues and other compounds. The true share with any hit is near 12%.
# JMJD2A Tudor inh = qHTS Assay for Inhibitors of JMJD2A-Tudor Domain. 390,000 compounds, 4.4% hits. AID 504339, 2011. AlphaScreen JMJD2A-Tudor / H3K4me3 peptide binding. Potency, µM (titrated, usually from 114 µM), for inactives: at the top dose activity change, negative = inhibition, actives largely listed as inhibitors. Lysine-specific demethylase 4A (Homo sapiens), O75164; also: % is scaled to controls: 0 for no effect and ±100 for the full control effect; nearly all actives have a fitted effect of over 50% in size
# L3MBTL1 inh = qHTS Assay for the Inhibitors of L3MBTL1. AID 485360, 2010. 230,000 compounds, 0.66% hits. Potency, µM (top dose mostly 57.1 µM), for inactives: at the top dose activity, negative = inhibition, actives largely listed as inhibitors. AlphaScreen L3MBTL1–H3K9me1 peptide binding; also: % is scaled to controls: 0 for no effect and ±100 for the full control effect; nearly all actives have a fitted effect of over 60% in size
#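 L3MBTL1 (50 nM) pre-complexed 30 min with biotinylated H3(1-15)K9me1 peptide (75 nM), then compounds added for 30 min at room temperature; AlphaScreen streptavidin donor/nickel chelate acceptor beads (10 ug/mL final) read after 30 min dark incubation.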
# BAZ2B inh = qHTS Assay for Inhibitors of BAZ2B; AlphaScreen BAZ2B-H3K14Ac peptide displacement; AID 504333, 2011; Potency, µM (doses to about 114 µM), inactives show top-dose activity change, negative = inhibition, actives largely listed as inhibitors; 360,000 compounds, 4.4% hits; also: % is scaled to controls: 0 for no effect and ±100 for the full control effect; nearly all actives have a fitted effect of over 60% in size
#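 Multi-concentration screen (max 110 uM) measuring displacement of acetylated histone H3 peptide from BAZ2B by AlphaScreen, using 50 nM protein, 50 nM peptide and 10 ug/mL streptavidin donor plus Ni-chelate acceptor beads.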
# Sfp PPTase inh = qHTS Assay for Inhibitors of Bacillus subtilis Sfp phosphopantetheinyl transferase (PPTase); 4'-phosphopantetheinyl transferase ffp (Bacillus subtilis), Q9F4F7; AID 1490, 2009; 310,000 compounds, 3.5% hits; Biochemical Sfp PPTase activity, qHTS; Potency, µM, for inactives: largest response in the series, negative = inhibition, most hits filed as inhibitors;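 also: the enzyme is Sfp with the accession as filed and its product quenches rhodamine fluorescence; 0% = enzyme reaction without inhibitor and -100% = no enzyme wells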
#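 Fluorescence-quenching assay: 15 nM Sfp-PPTase preincubated 15 min at room temperature with compound, then 5 uM rhodamine-CoA and 12.5 uM BHQ-2-labelled YbbR peptide added. Fluorescence (ex 525/em 598 nm) read at start and after 30 min; difference gives rate.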
# G9a inh = qHTS Assay for Inhibitors of Histone Lysine Methyltransferase G9a; Potency, µM (highest dose often 102 µM), for the others: top-dose activity, negative = inhibition, usual class: inhibitors; Histone-lysine N-methyltransferase EHMT2 (Homo sapiens), Q96KQ7; AID 504332, 2011; G9a H3K9 monomethylation, AlphaScreen, 2 h; 350,000 compounds, 8.8% hits; also: % is scaled to controls: 0 for no effect and ±100 for the full control effect; nearly all actives have a fitted effect of over 75% in size
#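 Methyltransferase reactions run at room temperature for 2 h (20 nM enzyme, 500 nM biotin-H3K9 peptide, 20 uM SAM) after a 15 min compound preincubation; product detected by AlphaScreen beads and anti-H3K9me1 antibody.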
# HP1b chromo inh = HTS for Inhibitors of HP1-beta Chromodomain Interactions with Methylated Histone Tails; 390,000 compounds, 0.56% hits; AlphaScreen HP1-beta / biotin-H3K9me3 peptide binding; Potency, µM (series often up to 114 µM), for inactives: at the highest dose activity change, negative = inhibition, usual class: inhibitors; also: nearly all actives have a fitted effect of over 70% in size
#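 AlphaScreen: HP1-beta (50 nM) preformed 30 min with biotin-H3(1-18)K9me3 peptide (50 nM) in PBS pH 7.4, 0.01% Tween-20. Compound added for 30 min at RT, then streptavidin donor/nickel chelate acceptor beads (10 ug/mL) for 30 min.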
# An asterisk follows results filed as active; ? = inconclusive; / = no result shown; [ ] = another dose, or the depositor's remark. Calls follow the shape of the dose curve; as a rule, active = well fitted curve in the direction sought with a large enough effect; inconclusive = small, poorly fitted or top-dose-only effect, or another doubt; inactive = no such curve, though single readings can be large; an effect the other way counts as inactive or inconclusive. Potency is read from the fitted curve at half-maximal effect.
SMILES,JMJD2A Tudor inh,L3MBTL1 inh,BAZ2B inh,Sfp PPTase inh,G9a inh,HP1b chromo inh
OCCNCCCOc1ccc(Cl)cc1Br,-14%,5%,-1%,13%,-1%[59 µM],22%
CN1CC=C2C(C#N)=C(N)C(C#N)(C#N)[C@H](c3ccoc3)[C@H]2C1,-5%[57.1 µM],/,-11%,0%,40µM*,33%
CC(C)C/C=C1\CCc2c([nH]c3ccccc23)C1=O,0%,0%,3%,-1%,-3%,25%
CCOc1cc(/C=N/N2C(=O)NC3(CCCCC3)C2=O)cc(Br)c1O,-16%,2%,/,14%,?,11%
O=C(NCCc1ccccc1)/C(=N\O)c1ccccc1,-6%,-1%,-5%,3%,-36%,40%
Oc1ccc(N=Nc2ccc3c(c2)OCCO3)c2cccnc12,20µM*,?,?,-13%,-47%,?
CN(C)CCCNC(=O)c1ccccn1,-16%,/,-5%,10%,8%,7%
Cc1ccc(-c2ccc(CCC(=O)O)n2-c2cccc(C)c2C)cc1,35µM*,/,45µM*,/,14µM*,-24%
Cn1cnnc1SC/C(O)=C(\C#N)c1nc2ccccc2[nH]1,25µM*,3%,50µM*,-26%,?,12%
Cn1cccc1/C=N/N1CCN(Cc2ccccc2)CC1,?,-24%,50µM*,-23%,25µM*,?
CCCOc1ccc(Cl)cc1/C=C1/C(=O)ON=C1C,7.9µM*,/,-24%,?,32µM*,9%
COc1ccc(/C=C/C(=O)N2CCN(c3ccccc3)CC2)cc1S(=O)(=O)N1CCOCC1,-12%,-7%,-26%,11%,4%,11%
COc1ccc(C(=O)Nc2ccc(C(=O)N3CCCCC3)cc2)cc1OC,4%,/,4%,6%,23%,17%
Cc1ccc(S(=O)(=O)Nc2c(C)nc3nc(C)[nH]n3c2=O)cc1,?,/,10%,18%,79µM*,-6%
Cc1cc(OCCN2CCCCC2)nc2ccccc12,?,/,-23%,13%,-6%[12.7 µM],5%
COCCN=c1scc(-c2cc(OC)ccc2OC)n1/N=C/c1c[nH]c2ccccc12,40µM*,?,11µM*,7%,10µM*,?
Cc1ccc(NC(=O)N2CCC(CN3CCCC3)CC2)c(C)c1,-9%,/,-1%,/,-34%[59 µM],18%
NS(=O)(=O)c1ccc(CCNC(=O)CNC(=O)c2ccc(F)cc2)cc1,-14%,/,6%,5%,2%,-19%
O=C1C(NS(=O)(=O)c2cccs2)=C(N2CCN(c3ccccc3)CC2)C(=O)c2ccccc21,28µM*,/,5.6µM*,0%,3.2µM*,?
C=CCNC(=O)c1ccccc1NS(=O)(=O)c1ccc(SC)cc1,-1%,3%[11.4 µM],1%,11%,-4%[12.7 µM],34%
CS(=O)(=O)N1CCC(N2CCN(Cc3ccccc3)C(=O)C2=O)CC1,-2%,/,0%,/,-2%[59 µM],14%
CCOc1ccc(NC2CCN(C(C)=O)CC2)cc1,-27%,/,0%,-1%,50µM*,24%
COc1ccc(NC(=O)c2ncoc2-c2ccco2)cc1Cl,-13%,/,1%,/,52%[59 µM],24%
O=C(O)CNS(=O)(=O)c1ccc2[nH]c(=O)c(=O)[nH]c2c1,-15%,26%,-5%,7%,56µM*,19%
O=C1CS/C(=N/N=C\c2ccn[nH]2)N1,-21%,/,50µM*,56µM*,/,17%
SMILES,JMJD2A Tudor inh,L3MBTL1 inh,BAZ2B inh,Sfp PPTase inh,G9a inh,HP1b chromo inh
O=C1NC(=O)/C(=C/c2ccc(-c3cccc([N+](=O)[O-])c3)o2)S1,?,-1%,?,89µM*,/,-8%
COc1ccc(C(=O)C2CCCN(Cc3cc(Cl)ccc3O)C2)c(OC)c1 (stereo not drawn),15%,46%,45%,13%,/,60%
S=C(c1ccc(-c2ccc(Br)cc2)o1)N1CCOCC1,35µM*,/,28µM*,35µM*,14µM*,25µM*
COc1ccc(-n2c(=O)c3sc4ccccc4c3n(CC(=O)N3CCCC3)c2=O)cc1,-4%,/,4%,/,32%[59 µM],47%
COc1ccc2ccc3c(c2c1)N=CC1(O3)N(C)c2ccccc2C1(C)C (stereo not drawn),45µM*,32µM*,-10%,-4%,5.6µM*,?
COc1ccc(C(C#N)N2CCC(c3ccccc3)=N2)cc1 (stereo not drawn),3%,/,2%,12%,35µM*,59%
COc1cccc(-n2c(CN3CCN(c4ccccc4)CC3)nc3ccc([N+](=O)[O-])cc3c2=O)c1,?,-14%,?,28µM*,20µM*,-8%
CC(C)C(O)(C#CCN1CCCC1)c1ccccc1 (stereo not drawn),-14%,-4%,?,-6%,25µM*,33%
COc1ccc(Cn2c(CO)cnc2SCC(=O)NCc2ccco2)cc1,-26%,/,-15%,/,7%[59 µM],17%[57 µM]
O=C(CCl)NC1CCCc2ccccc21 (stereo not drawn),50µM*,4%,4%,5%,6%,-11%
N=C1/C(=C/c2cccs2)C(=O)N=C2SN=C(SCc3ccccc3)N12,?,0%,?,4%,-8%[12.7 µM],-5%
CC(C)N(C1=N/C(=C\c2ccco2)C(=O)N1c1ccccc1)C(C)C,-5%,/,-4%,-9%,?,8%
CC1=CCC2C(=O)N(c3nc4ccccc4n3C)C(=O)C2C1 (stereo not drawn),56µM*,/,?,16%,-5%[59 µM],0%
C=C1c2ccccc2O[C@H](C(=O)OCC)[C@@H]1CCC(C)C (tested in a mixture with another compound),/,/,/,0%,42%,/
COc1ccc(NCc2ccc([N+](=O)[O-])s2)c(OC)c1,40µM*,?,32µM*,-26%,10µM*,18µM*
CCOC(=O)c1ccc(NC(=O)c2cn3c4c(ccc(Cl)c4c2=O)OC(C)C3)cc1 (stereo not drawn),-8%,/,-2%,/,6%[59 µM],39%
COCC(=O)Nc1nc2n(n1)C(c1ccc(Cl)cc1)CC(c1ccc(OC)cc1)N2 (stereo not drawn),?,1%,?,-27%,79µM*,53%
CC(C)C[C@H](NC(=O)CN(C)C(=O)[C@H](Cc1ccccc1)NC(=O)[C@H](Cc1ccccc1)NC(=O)[C@H](CCC(N)=O)NC(=O)[C@H](CCC(N)=O)NC(=O)[C@@H]1CCCN1C(=O)[C@H](CCCCN)NC(=O)[C@@H]1CCCN1C(=O)[C@@H](N)CCCN=C(N)N)C(=O)N[C@@H](CCS(C)(=O)=O)C(N)=O,/,/,/,4%,/,/
Cc1cc(/C=C\c2nc(O)c([N+](=O)[O-])c(=O)[nH]2)c(C)n1-c1ccccc1,56µM*,-24%,45µM*,-4%,50µM*,?
Cc1ccc(C)c(OCC(=O)Nc2ccc(N3CCOCC3)cc2N2CCOCC2)c1,?,34%,?,/,?,-34%
